± gives the standard deviation.
How the values were obtained:
[1] = tested on: MILI (PIWIL2) piRISC loaded with L1MC piRNA (26 nt); assay: pre-steady-state target cleavage rate (min^-1); guide: L1MC piRNA 5'p-UAACUAAAUACUAUGCAAGCUGUAGG; higher = faster piRNA-guided slicing of the target; settings: auxiliary factor: 500 nM mouse GTSF1
Procedure, shortened: (§1)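 The pre-steady-state cleavage rate was obtained by Cleave-'n-Seq with a burst-and-steady-state fit. A transcribed, DNA-blocked target RNA library (0.1 nM) was mixed with 1 nM active affinity-purified piRISC carrying one synthetic guide, with or without 500 nM GTSF1 partner protein, in HEPES–potassium acetate buffer at 33 °C for 0–8 or 0–960 min. Uncleaved targets were sequenced and normalised to depth and to weakly complementary targets, with three trials pooled and k3 capped at 0.0001 min^-1.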

[2] = tested on: EfPiwi piRISC loaded with L1MC piRNA (26 nt); assay: pre-steady-state target cleavage rate (min^-1); auxiliary factor: 500 nM Ephydatia muelleri Gtsf1; guide: L1MC piRNA 5'p-UAACUAAAUACUAUGCAAGCUGUAGG; MIWI and MILI are mouse PIWI proteins and EfPiwi is from a freshwater sponge; tags in brackets are library labels; higher = faster piRNA-guided slicing of the target
Procedure, shortened: as §1

Sequence | pre-steady-state target cleavage rate [1] | pre-steady-state target cleavage rate [2]
UCCUGCUAGAGCUUGCAUAGUUUUUAGUUA | 0.0598 ± 0.012 | 0.00419 ± 0.0013
UCCUCCUACAGCUUGCAUAGUAUUUUGAAA | 0.148 ± 0.03 | 0.00602 ± 0.0032
UCCUGGUACUGCUUGCAUAGUAUUUAGAUA | 0.0302 ± 0.014 | 0.00378 ± 0.0019
UCCUGGAUGUCCUUGCAUAGUAUUUAGUCUA | 0.0325 ± 0.01 | 0.00301 ± 0.0024
UCCUCCUUGUGCUUGCAUAGUAUUUAGAAA | 0.0325 ± 0.0085 | 0.00387 ± 0.0022
UCCUGGAUGAGCUUGCAUAGUAUAAAGUUA | 0.255 ± 0.047 | 0.00848 ± 0.0042
UCCUGGAUGAGCUUGCAUAGUAAUUAGUAA | 0.219 ± 0.042 | 0.00197 ± 0.0019
UCCUCCUACUGCUUGCAUAGUAUUUUCAAA | 0.0284 ± 0.0085 | 0.00274 ± 0.0026
UCCUGGUACAGCUUGCAAAGUAUUUAGUAA | 0.0794 ± 0.014 | 0.00304 ± 0.0024
UCCUCCUACAGCUAGCAUAGAAUUUAGUUA | 0.0602 ± 0.011 | 0.00325 ± 0.0019
UCCUGGAUCAGCUUGCAUACUAUUAAGUUA | 0.0204 ± 0.0077 | 0.00253 ± 0.0023
UCCUGGAUGAGCUUGCAUAGUAUUUAUUUA | 0.0843 ± 0.024 | 0.00435 ± 0.0029
UCCUGGUACAGCUUGCAUAGUAUUUACAAA | 0.0693 ± 0.017 | 0.003 ± 0.002
UCCUCCUACAGCUUGCAGUAGUAUUUAGUUA | 0.0101 ± 0.0053 | 0.00539 ± 0.0033
UCCUCCUACAGCAUGCAUAGUAUUUAGAUA | 0.176 ± 0.027 | 0.00452 ± 0.0019
UCCUGCUAGAGCUUGCAUAGUAUUUAGAAA | 0.205 ± 0.042 | 0.00419 ± 0.0022
UCCUGGAUCAGCUUGCUUAGUAUUUACAAA | 0.0696 ± 0.019 | 0.00612 ± 0.0047
UCCUGGAUGUGCUUGCAUAGUAUUGAGUUA | 0.0612 ± 0.019 | 0.00273 ± 0.0022
UCCUCCUACAGCUUGCAUAGUAUUAACUUA | 0.0722 ± 0.018 | 0.00459 ± 0.0029
UCCUGGAUCAGCAUCCAUAGUAUUUAGUUA | 0.103 ± 0.022 | 0.00269 ± 0.0023
UCCUGCUACAGCUAGCAUAGUAUUUAGAAA | 0.227 ± 0.051 | 0.00418 ± 0.0021
UCCUGGAUCAGCUUGCAUAGUAUUUAGUCUA | 0.0918 ± 0.025 | 0.00289 ± 0.0027
UCCUCGUACAGCUUGCAUAGUAUUUAGAAA | 0.131 ± 0.024 | 0.00711 ± 0.0033
UCCUGGAACAGCUUGCAUAGAAUUUUGUUA | 0.0296 ± 0.01 | 0.00229 ± 0.0021
UCCUCCUAGAGCUUGCAUAGUAUUUACAAA | 0.0915 ± 0.027 | 0.00252 ± 0.0019
UCCUCCUUGUGCUUGCAUAGUAUUUACAAA | 0.0181 ± 0.0068 | 0.00376 ± 0.0032
UCCUGCUACAGCUUGCAUAGAAUUAAGUUA | 0.048 ± 0.012 | 0.00288 ± 0.0022
UCCUGCUACAGCUAGCAUAGUAUUUAGAUA | 0.151 ± 0.028 | 0.00409 ± 0.0015

Sequence | pre-steady-state target cleavage rate [1] | pre-steady-state target cleavage rate [2]
UCCUGGAUCUGCUUGCAUAGUAUUUAGAUA | 0.0934 ± 0.016 | 0.00401 ± 0.0022
UCCUGCUACAGCUUGCAUACUAUUUAGUAA | 0.0862 ± 0.018 | 0.00476 ± 0.0026
UCCUGCUACAGCUUGCAAAGUUUUUAGUUA | 0.0201 ± 0.0069 | 0.00207 ± 0.002
UCCUGCUACUCCUUGCAUAGUAUUUAGAAA | 0.0806 ± 0.019 | 0.00264 ± 0.002
UCCUGGAACACCUUGCAUAGUAUUUUGUUA | 0.14 ± 0.035 | 0.00343 ± 0.0029
UCCUGCUACAGCAUGCAUAGUAUUUACUUA | 0.261 ± 0.041 | 0.0037 ± 0.0024
UCCUCCUACAGCUUGCAUUAGUAUUUAGUUA | 0.0229 ± 0.0088 | 0.00479 ± 0.0038
UCCUGCUACAGCUUGCAUAGUAUUAAGUAA | 0.172 ± 0.042 | 0.00315 ± 0.0016
UCCUCCUACAGCUUGCAUAGUUAUUAGAAA | 0.0109 ± 0.0053 | 0.00348 ± 0.0028
UCCUGCUACAGCUUGCUAUAGUAUUUAGUUA | 0.05 ± 0.017 | 0.0075 ± 0.002
UCCUGCUACAGCUUGCAUAGUUUUAAGUUA | 0.0676 ± 0.015 | 0.00341 ± 0.0017
UCCUGGAACAGCUUGCAUAGUAAUUAGAAA | 0.0609 ± 0.018 | 0.00338 ± 0.0026
UCCUGGUACAGCUUGCAUAGUAUAUAGUAA | 0.173 ± 0.034 | 0.00335 ± 0.0022
UCCUGGAUGUGCUUGCAUAGUAUUUACGUUA | 0.129 ± 0.026 | 0.00702 ± 0.0042
UCCUCCUACAGCUUGCUUAGUAUUUAGAUA | 0.15 ± 0.018 | 0.00689 ± 0.0038
UCCUGCUACAGCUUGCAUAGUAUUUUCAAA | 0.137 ± 0.041 | 0.00277 ± 0.0021
UCCUGGAUCAGCUUGCAAUAGUAUUUAGUUA | 0.00703 ± 0.0039 | 0.0153 ± 0.0038
UCCUGCUACAGCUUGCAUAGUAUUUAGCUUA | 0.161 ± 0.037 | 0.00522 ± 0.0019
UCCUGCUACAGCUUGCAUAGUUUUUAGAUA | 0.0373 ± 0.011 | 0.00319 ± 0.0018
UCCUGCUACAGCUUGCAUAGUUUUUACAAA | 0.0689 ± 0.019 | 0.00339 ± 0.0026
UCCUCCUACACCUUGCAUAGUAUUUUGUUA | 0.101 ± 0.026 | 0.00451 ± 0.0027
UCCUGGAACAGCUUGCAUAGUAUUUACAUA | 0.0382 ± 0.014 | 0.00316 ± 0.0025
UCCUGCUACAGCUUGCUUAGUAUUUUGUUA | 0.156 ± 0.027 | 0.0127 ± 0.004
UCCUCCUACAGCUUGCAUUGUAUUUAGAUA | 0.119 ± 0.019 | 0.00539 ± 0.0029
UCCUCCUACAGGUUGCAUAGUAUUUACAAA | 0.052 ± 0.014 | 0.00321 ± 0.0024
UCCUGGAUGAGCUUGCAUAGCAUUUAGUUA | 0.0853 ± 0.016 | 0.0029 ± 0.0019
UCCUGCUAGAGCUUGCAUACUAUUUAGUUA | 0.0842 ± 0.018 | 0.00515 ± 0.0018

— the supplement of paper PMC10338343
